# Reference: the supplement of paper PMC8728848
# Shown is part of a subset that was picked to be rich in the strongest signals.
# B1: BSR4 (Toxoplasma gondii), Q95NL6 (protein)
# chain: MVMMGSMQQRRGGLRSNARQLLAVCMSGVVFFSSGQAVADNLLEGLLHRTLQQQVEVTSRLTVAGSDAKCDFFTPATQDSPPVSGSLTLSKGRMTATFECSATQALSISTIPTNIEQNVCDPKKTTNGTVCQFGANGSAGTEVTLKDLLETDRIVNWKVNEQREESNKSQKWSLELHNEDLPLTDKAFVVGCQATSAARGTESGKTAACKLTVNVEARASSLAENNVVTCAYGKGSNPNPVEVEMSTEKNTLTINCGSDGSLQPTTYAEEYCVADSKDVNRCSTTRFVEIFPKFLKSWWVTETQKRTSATLTIPQTDLPEADQQFLVGCVPKKTAPEDPKKDKESGTETGAPTSCTVLVTVKAASSASHASPTVQILAAASSAAA
# How the values were obtained:
# Assay in all cases: glycan array binding signal (z-score within array); higher = stronger binding
# Conditions in all cases: glycan notation: IUPAC condensed, linker removed
# [1] = biological target: Fuc(a1-2)Gal(b1-3)[Fuc(a1-4)]GlcNAc
# In short: (§1)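 Columns mapping to the same glycan were averaged after glycan names were converted to IUPAC-condensed notation. The data come from 3228 arrays in the Consortium for Functional Glycomics database, limited to those with an available protein sequence. Binding is reported as a within-array Z-score averaged across arrays of one protein sequence and across linkers.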
# [2] = biological target: Fuc(a1-2)Gal(b1-4)[Fuc(a1-3)]GlcNAc(b1-2)Man(a1-3)[Fuc(a1-2)Gal(b1-4)[Fuc(a1-3)]GlcNAc(b1-2)Man(a1-6)]Man(b1-4)GlcNAc(b1-4)GlcNAc
# In short: as §1
# [3] = biological target: Fuc(a1-2)[GalNAc(a1-3)]Gal(b1-4)GlcNAc(b1-2)Man(a1-3)[Fuc(a1-2)[GalNAc(a1-3)]Gal(b1-4)GlcNAc(b1-2)Man(a1-6)]Man(b1-4)GlcNAc(b1-4)GlcNAc
# In short: as §1
# [4] = biological target: Fuc(a1-3)[Gal(b1-4)]GlcNAc
# In short: as §1
# [5] = biological target: Fuc(a1-3)[Gal(b1-4)]GlcNAc(b1-4)Gal(b1-4)[Fuc(a1-3)]GlcNAc
# In short: as §1
# [6] = biological target: Gal(b1-3)[Fuc(a1-4)]GlcNAc(b1-2)Man(a1-3)[Gal(b1-3)[Fuc(a1-4)]GlcNAc(b1-2)Man(a1-6)]Man(b1-4)GlcNAc(b1-4)GlcNAc
# In short: as §1
# [7] = biological target: Gal(b1-4)GlcNAc(b1-2)Man(a1-3)[GlcNAc(b1-2)Man(a1-6)]Man(b1-4)GlcNAc(b1-4)GlcNAc
# In short: as §1
# [8] = biological target: Gal(b1-4)GlcNAc(b1-3)GalNAc
# In short: as §1
# [9] = biological target: Gal(b1-4)GlcNAc(b1-3)[GlcNAc(b1-6)]Gal(b1-4)GlcNAc
# In short: as §1
# [10] = biological target: Gal3S(b1-3)[Fuc(a1-4)]GlcNAc
# In short: as §1
# [11] = biological target: Gal3S(b1-4)[Fuc(a1-3)]Glc6S
# In short: as §1
# GalNAc(a1-3)Gal = biological target: GalNAc(a1-3)Gal
# In short: as §1
# [12] = biological target: GalNAc(b1-3)Gal(a1-6)Gal(b1-4)Glc
# In short: as §1
# Glc(b1-6)Glc = biological target: Glc(b1-6)Glc
# In short: as §1
# [13] = biological target: GlcNAc(a1-4)Gal(b1-4)GlcNAc(b1-3)Gal(b1-4)GlcNAc(b1-3)Gal(b1-4)GlcNAc
# In short: as §1
# [14] = biological target: GlcNAc(a1-4)Gal(b1-4)GlcNAc(b1-3)Gal(b1-4)[Fuc(a1-3)]GlcNAc(b1-3)Gal(b1-4)[Fuc(a1-3)]GlcNAc
# In short: as §1
# [15] = biological target: GlcNAc(b1-2)Gal(b1-3)GalNAc
# In short: as §1
# [16] = biological target: GlcNAc(b1-2)Man(a1-3)[GlcNAc(b1-2)Man(a1-6)]Man(b1-4)GlcNAc(b1-4)[Fuc(a1-6)]GlcNAc
# In short: as §1
# GlcNAc(b1-3)Gal = biological target: GlcNAc(b1-3)Gal
# In short: as §1
# [17] = biological target: GlcNAc(b1-3)Gal(b1-3)GalNAc
# In short: as §1
# [18] = biological target: Neu5Ac(a2-3)Gal(b1-3)[Neu5Ac(a2-6)]GalNAc
# In short: as §1
# [19] = biological target: Neu5Ac(a2-3)Gal(b1-4)GlcNAc(b1-3)Gal(b1-4)[Fuc(a1-3)]GlcNAc
# In short: as §1
# [20] = biological target: Neu5Ac(a2-3)Gal(b1-4)[Fuc(a1-3)]GlcNAc(b1-3)GalNAc
# In short: as §1
# [21] = biological target: Neu5Ac(a2-3)Gal(b1-4)[Fuc(a1-3)]GlcNAc(b1-6)[Gal(b1-3)]GalNAc
# In short: as §1
# [22] = biological target: Neu5Ac(a2-3)Gal6S(b1-4)GlcNAc
# In short: as §1
# [23] = biological target: Neu5Ac(a2-6)Gal(b1-4)GlcNAc(b1-2)Man(a1-3)[GlcNAc(b1-2)Man(b1-4)GlcNAc(b1-2)Man(a1-6)]Man(b1-4)GlcNAc(b1-4)GlcNAc
# In short: as §1
# [24] = biological target: Neu5Ac(a2-6)GlcNAc(b1-4)GlcNAc(b1-4)GlcNAc
# In short: as §1
# [25] = biological target: Neu5Ac9Ac(a2-3)Gal(b1-4)GlcNAc
# In short: as §1
# [26] = biological target: Neu5Gc(a2-3)Gal(b1-4)GlcNAc
# In short: as §1
binder,measurement,setting,value
B1,glycan array binding signal (z-score),[1],0.187
same,glycan array binding signal (z-score),[2],1.41
same,glycan array binding signal (z-score),[3],-0.071
same,glycan array binding signal (z-score),[4],0.23
same,glycan array binding signal (z-score),[5],1.44
same,glycan array binding signal (z-score),[6],1.39
same,glycan array binding signal (z-score),[7],-0.349
same,glycan array binding signal (z-score),[8],0.454
same,glycan array binding signal (z-score),[9],0.261
same,glycan array binding signal (z-score),[10],5.04
same,glycan array binding signal (z-score),[11],0.993
same,glycan array binding signal (z-score),GalNAc(a1-3)Gal,-0.538
same,glycan array binding signal (z-score),[12],-0.617
same,glycan array binding signal (z-score),Glc(b1-6)Glc,-0.765
same,glycan array binding signal (z-score),[13],-0.25
same,glycan array binding signal (z-score),[14],1.8
same,glycan array binding signal (z-score),[15],0.324
same,glycan array binding signal (z-score),[16],7.79
same,glycan array binding signal (z-score),GlcNAc(b1-3)Gal,-0.636
same,glycan array binding signal (z-score),[17],1.23
same,glycan array binding signal (z-score),[18],0.026
same,glycan array binding signal (z-score),[19],0.289
same,glycan array binding signal (z-score),[20],3.61
same,glycan array binding signal (z-score),[21],1.73
same,glycan array binding signal (z-score),[22],-0.227
same,glycan array binding signal (z-score),[23],-0.667
same,glycan array binding signal (z-score),[24],-0.434
same,glycan array binding signal (z-score),[25],0.407
same,glycan array binding signal (z-score),[26],-0.102
